SMN2 splice up = SMN2 splice variant enhancement; HEK293 SMN2-luciferase splicing reporter, luminescence, 30-36 h; Potency, µM (top dose mostly 46.1 µM), inactives show at the highest dose activity change, positive = activation, most hits filed as activators; 210,000 compounds, 2.8% hits; AID 1458; also: % of control where 0% means no effect; nearly all actives have a fitted effect of over 55% in size
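HEK293 cells carry an SMN2 […]–luciferase reporter in which exon 7 inclusion puts luciferase in frame. Cells were plated 10-12 h before compound addition, then incubated 30-36 h at 37C. ONE-Glo luminescence was read; sodium butyrate at 4.5 mM final served as control.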
ELG1 genotoxic = genotoxicity induction in ELG1-luciferase HEK293T cells. HEK293T ELG1-luciferase reporter, luminescence, 16 h. Potency, µM (series often up to 46 µM), for the others: top-dose activity change, positive = activation, hits mostly activators. 330,000 compounds, 1.3% hits. AID 504466; also: % of control where 0% means no effect; nearly all actives have a fitted effect of over 60% in size
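ELG1-luciferase HEK293T cells, 2,000/well; compound pinned in; 16 hr, 37 °C, 5% CO2; ONE-Glo, 30 min RT; luminescence on CCD imager.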
ELG1 DNA repair = inhibitors of ELG1-dependent DNA repair in HEK293T cells; AID 504467; HEK293T ELG1-luciferase reporter, luminescence, 16 h; DNA damage induced by 5-fluorouridine; 330,000 compounds, 2.3% hits; Potency, µM (series often up to 46.1 µM), without a hit: top-dose activity change, negative = inhibition, hits mostly inhibitors; also: % is scaled to controls: 0 for no effect and ±100 for the full control effect; nearly all actives have a fitted effect of over 55% in size
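Overnight (16 hr) co-exposure of 2,000 cells/well to 5-fluorouridine and compound at 37 °C preceded detection. Luciferase was quantified via ONE-Glo luminescence; loss of signal denotes inhibition.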
Rab9 prom act = activators of Rab9 promoter. Huh7 Rab9 promoter-luciferase reporter, luminescence, 24 h. Potency, µM (highest dose often 9.22 µM), inactives show at the top dose activation, negative = inhibition, most hits filed as activators. 320,000 compounds, 2.8% hits; also: % of control where 0% means no effect; nearly all actives have a fitted effect of over 60% in size
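Stable Rab9-luc Huh7, 1500 cells/well, 2 h settle; cmpd in DMSO, 24 h, 37 °C/5% CO2; luciferase reagent 10 min RT; luminescence.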
NPC1 prom act = NPC1 promoter activation | Huh7 NPC1 promoter luciferase reporter, 24 h | Potency, µM (doses to about 9.22 µM), for the others: top-dose activation, most hits filed as activators | 320,000 compounds, 2.4% hits | AID 485313; also: % of control where 0% means no effect; nearly all actives have a fitted effect of over 60% in size
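Quantitative HTS used a cell-based reporter: Huh7 cells stably bearing the NPC1 promoter upstream of luciferase were treated with compounds for 24 h, and promoter activation was read as luminescence.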
FLuc counter = counter-screen for miR-21 project: firefly luciferase inhibitors or activators; P08659; purified FLuc, Km substrates, luminescence inhibition; Potency, µM (highest dose often 57.5 µM), without a hit: top-dose activity change, negative = inhibition, most hits filed as inhibitors; 360,000 compounds, 6.9% hits; AID 588342;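 also: plate controls were vehicle for no effect and reference inhibitor for full effect; nearly all actives have a fitted effect of over 55% in size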
Target sequence (P08659 whole entry, looked up): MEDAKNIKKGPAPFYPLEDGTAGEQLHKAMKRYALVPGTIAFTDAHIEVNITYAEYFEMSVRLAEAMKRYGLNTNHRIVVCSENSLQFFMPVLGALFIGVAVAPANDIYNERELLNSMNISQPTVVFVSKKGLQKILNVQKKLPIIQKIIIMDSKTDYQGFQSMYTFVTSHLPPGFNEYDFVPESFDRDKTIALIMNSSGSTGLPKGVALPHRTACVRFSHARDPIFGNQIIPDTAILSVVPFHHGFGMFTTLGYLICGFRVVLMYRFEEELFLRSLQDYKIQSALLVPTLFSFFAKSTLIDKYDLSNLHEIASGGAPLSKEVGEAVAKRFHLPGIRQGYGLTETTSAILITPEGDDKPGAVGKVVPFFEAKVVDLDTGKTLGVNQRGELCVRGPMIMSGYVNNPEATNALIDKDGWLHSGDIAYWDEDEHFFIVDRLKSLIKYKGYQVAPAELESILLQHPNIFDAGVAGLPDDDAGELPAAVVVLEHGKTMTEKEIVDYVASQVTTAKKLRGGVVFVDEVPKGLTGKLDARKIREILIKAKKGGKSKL
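Biochemical qHTS of compounds, final roughly 60 µM downward over six points, against 10 nM purified firefly luciferase using Km concentrations of substrates (10 uM D-luciferin, 10 uM ATP) in Tris acetate pH 7.5 buffer; luminescence output.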
* hit, by the source's call; ? = inconclusive; . = no result given; [ ] = dose if it differs, or a comment. Only some compounds are listed: those with a hit (about 9.4% of all), similar ones and a draw of the others. Calls follow the shape of the dose curve; as a rule, active = well fitted curve in the direction sought with a large enough effect; inconclusive = small, poorly fitted or top-dose-only effect, or another doubt; inactive = no such curve, though single readings can be large; an effect the other way counts as inactive or inconclusive. Potency is read from the fitted curve at half-maximal effect.

SMILES | SMN2 splice up | ELG1 genotoxic | ELG1 DNA repair | Rab9 prom act | NPC1 prom act | FLuc counter
CCCCC12CN3CC(C)(CN(C1)C3c1c(C)[nH]c(=O)[nH]c1=O)C2=O (centres undefined) | 1.9% | . | . | . | . | -1.1%
CCN(CC)C(=O)[C@H]1C[C@H](CC(=O)NCCN2CCOCC2)C(=O)N2CCc3c([nH]c4cc(-c5ccco5)ccc34)[C@]12C | . | 6.3% | 4.1% | . | . | .
O=C(NCCc1c[nH]c2ccccc12)c1cc(Cl)c2c(c1)OCO2 | . | ? | ? | 1.41µM* | 2.51µM* | 23.9µM*
CC(C)(C)C(=O)Nc1cccc(C(=O)OCc2cc(=O)n3nc(C4CC4)sc3n2)c1 | . | . | . | . | . | 2.6%
Cc1ccccc1CNC(=O)CN1C(=O)CCCc2ccccc21 | . | . | . | . | . | -3.5%
COc1cccc(OCc2cc(C(=O)N3CCCC3c3ccccn3)no2)c1 (centres undefined) | . | ? | ? | 2.82µM* | 2.24µM* | 15.1µM*
COc1ccccc1C(=O)Nc1nnc(SCC(=O)NCc2ccco2)s1 | . | 2.31µM* | ? | 2.24µM* | 3.16µM* | 3.38µM*
CCOc1ccc2[nH]c3c(N4CCN(c5ccccn5)CC4)ncnc3c2c1 | -38.8% | -26.8% | 16.4µM* | -0.2% | 0.4% | ?
CCn1c(=NC(=O)c2ccc3c(c2)OCCO3)sc2c(C)ccc(OC)c21 | . | . | . | . | . | 1.9µM*
Cc1ccc(C)c(CN2C(=O)c3ccccc3S(=O)(=O)c3ccc(C(=O)N4CCCCC4)cc32)c1 | -10.7% | . | . | . | . | 3.3%
CCCCCc1nnc(NC(=O)C2CCCO2)s1 (centres undefined) | ? | 13µM* | ? | ? | 27.8% | ?
COc1ccc(NC(=O)c2ccc(-c3csc(C)n3)cc2)cc1 | . | ? | ? | 2.82µM* | ? | 2.39µM*
Fc1ccc(-c2cnn3c(-c4ccncc4)ccnc23)cc1 | 4.47µM* | 6.8% | ? | 0.398µM* | 0.355µM* | 1.2µM*
Cc1nn(C(=O)c2ccc3c(c2)OCO3)c(N)c1-c1ccccc1 | 9.8% | ? | ? | 8.2% | -0.6% | 0.477µM*
Cc1ccnc(NC(=O)c2ccc(Br)s2)c1 | . | ? | ? | 1.58µM* | 1.12µM* | 2.69µM*
COc1ccc(NS(=O)(=O)c2cccc(NC(=O)C3=NN(c4ccccc4)C(=O)CC3)c2)cc1 | . | -5.2%[9.26 µM] | 9.2µM* | -16.8% | -11.5% | 0.9%
CCOc1ccc(CCNc2ncnc3onc(C)c23)cc1OCC | . | . | . | . | . | -3.1%
CCOC(=O)N1CCc2c(sc(NCc3ccc(N(CC)CC)cc3)c2C(=O)Nc2cc(OC)ccc2OC)C1 | . | . | . | . | . | -17.7%
CC(NC(=O)c1cccc(NC(=O)c2nsc3ccccc23)c1)c1ccccc1 (centres undefined) | . | . | . | . | . | 3.79µM*
Cc1ccnc(NC(=O)CNC(=O)COc2ccccc2)c1 | . | ? | ? | 7.3% | 13.5% | 19µM*
O=c1c2c(nc3cc(-c4cccc(Cl)c4)[nH]n13)CCC2 | 8.91µM* | 2.31µM* | ? | 1.58µM* | 2µM* | 4.78µM*
COc1ccccc1N=c1oc2cc(O)ccc2cc1C(N)=O | -5.2% | -0.1% | ? | 1.8% | 6.2% | 13.5µM*
OCc1cc2c(cn1)[nH]c1ccccc12 | -10.0% | . | . | . | . | .
Cc1ccccc1NC(=S)NCCc1ccccc1 | ? | 0.3% | 0.7% | -2.6% | -1.3% | 1.3%
Cc1ccc(-c2nc3c4ccccc4ccn3c2CN2CCCCC2)cc1 | . | 8.5% | 9.3% | 11.8% | 1.2% | ?
SMILES | SMN2 splice up | ELG1 genotoxic | ELG1 DNA repair | Rab9 prom act | NPC1 prom act | FLuc counter
Cc1cc(C(=O)OCC(=O)c2ccc3c(c2)OCCO3)c(C)o1 | -16.4% | 7.9% | ? | 8.1% | ? | 9.53µM*
O=C(OCC(=O)c1ccc(Br)s1)c1ccc(O)cc1 | . | 7.6% | ? | . | . | .
Cc1ccc(-n2c(SCC(=O)N3CCCc4ccccc43)nc3c([nH]c4ccccc43)c2=O)cc1 | . | . | . | . | . | 5.5%
O=S(=O)(c1ccccc1)N1CN2CN(C1)CN(S(=O)(=O)c1ccccc1)C2 | -0.4%[9.22 µM] | . | . | . | . | .
COc1cccc(-c2nc(SCC(=O)NCC3CCCO3)c(-c3ccc(Cl)cc3)[nH]2)c1 (centres undefined) | -8.5% | . | . | . | . | -10.3%
Cc1cnc(NC(=O)c2cc3ccccc3o2)s1 | 2.24µM* | ? | ? | ? | 1.41µM* | 0.536µM*
COc1ccc(C(=O)N2CCC[C@@]3(CCN(Cc4ccc(C#N)cc4)C3)C2)cc1 | -11.8% | . | . | . | . | .
COc1cccc([C@@H]2Oc3ccc(Br)cc3C[C@H]2OC(=O)Nc2cc(OC)c(OC)c(OC)c2)c1 | -9.0% | . | . | . | . | .
CC(C)c1ccc(/C=N/Nc2ccc(C(=O)O)cc2)cc1 | -70.7% | ? | ? | -23.2% | -23.0% | 0.19µM*
COc1ccc(CNC(=O)Cn2c(-c3ccccc3)cc(C(C)=O)c2C)cc1OC | -11.0% | . | . | . | . | -0.5%
O=C(O)c1c(C(=O)O)c2ccccc2[nH]c1=O | 15.0% | . | . | . | . | .
CC(C)c1ccc(Nc2ncnc3c2c(-c2ccccc2)cn3-c2ccccc2)cc1 | . | . | . | . | . | 0.1%
Cc1ccccc1-c1nnn(Cc2ccc(F)cc2Cl)n1 | . | 8.8% | ? | -1.3%[1.84 µM] | 15.9% | 16.9µM*
O=C(/C=C/c1ccccc1)NC1CC2CCC1C2 (centres undefined) | ? | ? | ? | 17.3% | 22.0% | 19µM*
O=C(N/N=C/c1ccccc1O)c1cccc(C(F)(F)F)c1 | -102.7% | ? | ? | -25.7% | -25.2% | ?
O=c1c2c(nc3c(-c4ccc(Cl)cc4)c[nH]n13)CCCC2 | -87.7% | -10.6% | 10.3µM* | -26.5% | -34.9% | -2.1%

Compound activity: PubChem BioAssay, National Center for Advancing Translational Sciences (NCATS)
